Assay [1] addresses Aldehyde dehydrogenase, mitochondrial (Homo sapiens) (UniProt P05091). The assay is described as follows: qHTS for Inhibitors of the Aldehyde Dehydrogenase Family (ALDH2) Confirmatory screens (AID 2061303; active = well fitted inhibition curve with a large enough effect; title and protocol of this record describe different tests; also: nearly all actives have a fitted effect of over 45% in size). Particulars: ALDH inhibition qHTS; series mostly up to 45.4 µM. A general note: qHTS replaces the single test concentration by a dilution series.
Assay [2] in a line: qHTS for Inhibitors of the Aldehyde Dehydrogenase Family (ALDH1A2, ALDH1A3, ALDH2, ALDH3A1) (AID 2061307). Also: nearly all actives have a fitted effect of over 50% in size. As to Potency: test system not described further here. Particulars: ALDH inhibition qHTS; series mostly up to 50.3 µM.
The target in assay [3] is Aldehyde dehydrogenase, mitochondrial (Homo sapiens) (UniProt P05091). The assay is described as follows: qHTS for Inhibitors of the Aldehyde Dehydrogenase Family (ALDH2) Primary screen (AID 2061308). Also: nearly all actives have a fitted effect of over 55% in size. Conditions: ALDH2 enzyme inhibition qHTS, 1536-well; series mostly up to 56 µM.
In assay [4] the target is Retinaldehyde dehydrogenase 3 (Homo sapiens) (UniProt P47895). As to the kind of experiment: qHTS for Inhibitors of the Aldehyde Dehydrogenase Family (ALDH1A3) Confirmatory screens (AID 2061311). Also: nearly all actives have a fitted effect of over 60% in size. Particulars: ALDH inhibition qHTS; series mostly up to 46 µM.
In assay [5] the target is Retinal dehydrogenase 2 (Homo sapiens) (UniProt O94788). As to the kind of experiment: qHTS for Inhibitors of the Aldehyde Dehydrogenase Family (ALDH1A2) Confirmation screens (AID 2061314). Also: nearly all actives have a fitted effect of over 65% in size. Conditions: ALDH1A2 enzyme inhibition qHTS confirmation; series mostly up to 45.9 µM.
In assay [6] the target is Retinaldehyde dehydrogenase 3 (Homo sapiens) (UniProt P47895). As to the kind of experiment: qHTS for Inhibitors of the Aldehyde Dehydrogenase Family (ALDH1A3) Primary screen (AID 2061315). Particulars: ALDH inhibition qHTS; series mostly up to 56 µM.
The target of assay [7] is Aldehyde dehydrogenase 1A1 (Homo sapiens) (UniProt P00352). As to the kind of experiment: qHTS for Inhibitors of the Aldehyde Dehydrogenase Family (ALDH1A1) Confirmatory screens (AID 2061316). Also: nearly all actives have a fitted effect of over 65% in size. Particulars: ALDH inhibition qHTS; series mostly up to 47.3 µM.

The structures appear in SMILES notation. Inconclusive results are not listed. Activity calls are given as the source filed them. Unless noted, calls follow the shape of the dose curve; as a rule, active = well fitted curve in the direction sought with a large enough effect; inconclusive = small, poorly fitted or top-dose-only effect, or another doubt; inactive = no such curve, though single readings can be large; an effect the other way counts as inactive or inconclusive.

This passage reports Potency results from PubChem BioAssay (NCATS).
Potency is read from the fitted curve at half-maximal effect.

Regarding `CC(=O)SCC(CC(=O)c1ccc(C)cc1)C(=O)O` (configuration not stated), the Potency result in assay [1], in assay [2], in assay [3], in assay [4], in assay [5] and in assay [6] was “inactive” each time. Also, the Potency entry in assay [7] was “inactive”.
As for `N#Cc1c(-c2ccc(F)cc2)no[n+]1[O-]`, the Potency entry in assay [1], in assay [3], in assay [4] and in assay [6] was “inactive” throughout. In addition, the Potency in assay [2] was 12.7 µM (active).
Consider `CNc1oc(-c2cccc(-c3ccccc3)c2)nc1C#N`, for which the Potency in assay [1] is 15.8 µM (active); in assay [2], 17.8 µM (active); in assay [4], 25.1 µM (active). The Potency result in assay [3], in assay [6] and in assay [7] was “inactive” in each case.
For `Cc1cccc(C)c1-n1c(SCC(=O)NCCCCCC(=O)O)nnc1-c1cccc([S+](=O)([O-])N2CCCC2)c1`, the Potency result in assay [1], in assay [2], in assay [3], in assay [4], in assay [6] and in assay [7] was “inactive” each time.
For `O=[N+]([O-])c1ccc(S(=O)(=O)c2ccc(Cl)cc2)nc1`, the Potency in assay [1] is 0.504 µM (active); in assay [2] it was 2.82 µM (active); in assay [3], 0.251 µM (active); in assay [4], 28.2 µM (active); in assay [5], 3.16 µM (active); in assay [7], 0.283 µM (active).
Regarding `O=C(c1ccc(-c2cc(O)c3ncccc3c2)cc1)N1CCNCC1`, the Potency entry in assay [1], in assay [2], in assay [3], in assay [6] and in assay [7] was “inactive” in each case. Moreover, in assay [4], the Potency is 11.3 µM (active).
On to `COc1ccc(C2Nc3ccccc3C(=O)N2Cc2ccccc2C(F)(F)F)cc1COc1ccc(NC(C)=O)cc1` (configuration not stated), for which the Potency is 0.316 µM (active) in assay [1], 2.25 µM (active) in assay [2] and 15.9 µM (active) in assay [4]. In addition, the Potency entry in assay [3] and in assay [6] was “inactive” each time.
Take `O=C(NC1CCCc2c1cnn2-c1ccc(F)cc1F)c1ccc(C(=O)c2ccccc2)cc1` (configuration not stated): the Potency result in assay [1], in assay [2], in assay [3], in assay [4] and in assay [6] was “inactive” each time.
For `COc1ccc(C2Nc3ccccc3C(=O)N2Cc2ccccc2)cc1COc1ccc(NC(=O)c2ccccc2)cc1` (configuration not stated), the Potency result in assay [1], in assay [3], in assay [4] and in assay [6] was “inactive” in each case. Also, the Potency in assay [2] was 1.59 µM (active).
For `CCOC(=O)c1ccoc1-c1ccc2ncnc(NCc3ncc[nH]3)c2c1`, the Potency result in assay [1], in assay [2], in assay [3], in assay [4] and in assay [6] was “inactive” throughout.
Regarding `COc1ccc(C2Nc3ccccc3C(=O)N2Cc2cccc(C(F)(F)F)c2)cc1COc1ccc(NC(C)=O)cc1` (configuration not stated), the Potency in assay [1] is 11.2 µM (active); in assay [2], 4 µM (active); in assay [4], 10 µM (active). Also, the Potency entry in assay [3] and in assay [6] was “inactive” each time.
Turning to `Cc1ccnc(NC(=S)N2CCN(c3ccc(N)cc3)CC2)c1`, the Potency entry in assay [1], in assay [2], in assay [3], in assay [4] and in assay [6] was “inactive” each time.
In the case of `CN(Cc1ccco1)c1ncnc2ccc(-c3cccnc3)cc12`, the Potency result in assay [1], in assay [2], in assay [3] and in assay [6] was “inactive” each time. In addition, the Potency is 7.98 µM (active) in assay [4] and 11.3 µM (active) in assay [7].
On to `O=C1Cc2cc(S(=O)(=O)N3CCN(c4ccc(C(F)(F)F)cc4)CC3)ccc2N1`, for which the Potency result in assay [1], in assay [2], in assay [3], in assay [4], in assay [6] and in assay [7] was “inactive” throughout.
With `O=C(NCCN1CCCC1)[C@H](Cc1ccc(OS(=O)(=O)c2cccc3cnccc23)cc1)NS(=O)(=O)c1cccc2cnccc12`, the Potency result in assay [1], in assay [2], in assay [3], in assay [4] and in assay [6] was “inactive” each time.
With `CN1CCc2sc(NC(=O)Cc3ccccc3)c(C(=O)Nc3ccc(Cl)cc3)c2C1`, the Potency entry in assay [1], in assay [2], in assay [3], in assay [4] and in assay [6] was “inactive” each time.
On to `Cc1cccc(Nc2nc(C#N)nc(NC3CCCC3)n2)c1`, for which the Potency is 2.51 µM (active) in assay [1], 0.447 µM (active) in assay [2] and 17.8 µM (active) in assay [4]. Further, the Potency result in assay [3] and in assay [6] was “inactive” each time.
Take `COc1cccc(C2c3c(ncn(-c4ccccc4C#N)c3=N)Oc3ccc4ccccc4c32)c1` (configuration not stated): the Potency result in assay [1], in assay [2], in assay [3] and in assay [6] was “inactive” each time. In addition, in assay [4], the Potency was 25.2 µM (active).
For `COc1cccc(CNc2ccc([S+](=O)([O-])Nc3cc4ccccc4s3)cc2)c1O`, the Potency result in assay [1], in assay [2], in assay [3], in assay [6] and in assay [7] was “inactive” in each case. In assay [4], the Potency is 11.3 µM (active).
For the compound `COc1ccc(C2Nc3ccccc3C(=O)N2Cc2ccc(C(F)(F)F)cc2)cc1COc1ccc(NC(C)=O)cc1` (configuration not stated), the Potency in assay [1] was 0.447 µM (active); in assay [2], 3.57 µM (active); in assay [4] it was 2.51 µM (active); in assay [7], 22.5 µM (active). Further, the Potency entry in assay [3] and in assay [6] was “inactive” each time.
On to `CCOc1cc(CNc2ccc(O)cc2)ccc1OCc1ccc(Cl)cc1`, for which the Potency in assay [1] was 10.1 µM (active); in assay [2], 11.3 µM (active); in assay [3], 3.16 µM (active); in assay [4] it was 1.01 µM (active); in assay [5], 0.504 µM (active); in assay [7], 6.34 µM (active).
As to `O=C(Nc1ccc2c(c1)CCC2)Nc1nnc(-c2ccncc2)s1`, the Potency entry in assay [1], in assay [2], in assay [3], in assay [4] and in assay [6] was “inactive” throughout.
`O=C(O)c1cccc(-c2noc(-c3cccc(Cl)c3)n2)c1`: the Potency entry in assay [1] and in assay [3] was “inactive” each time. Further, the results for the Potency in assay [2], in assay [4] and in assay [6] were 0.381 µM (active), 0.201 µM (active) and 0.562 µM (active), respectively.
Take `CC(C)(C)CNc1nc(C#N)nc(Nc2ccccc2)n1`: the Potency entry in assay [1], in assay [3], in assay [4] and in assay [6] was “inactive” throughout. Also, the Potency in assay [2] is 12.7 µM (active).
Consider `CC(=O)c1ccc(N2CCN(C(=O)c3ccc4c(c3)CC(=O)N4)CC2)cc1`, for which the Potency result in assay [1], in assay [2], in assay [3], in assay [4] and in assay [6] was “inactive” throughout.
As to `Cn1nnnc1Sc1ncnc2scc(-c3cnc(N)nc3)c12`, the Potency entry in assay [1], in assay [2], in assay [3], in assay [4] and in assay [6] was “inactive” in each case.
As for `N#Cc1nc(Nc2cccc(Br)c2)nc(NC2CCCC2)n1`, the Potency entry in assay [1], in assay [3], in assay [4] and in assay [6] was “inactive” throughout. In addition, in assay [2], the Potency is 10.1 µM (active).
In the case of `CN(Cc1cccs1)c1ncnc2ccc(-c3ccc4cnn(C)c4c3)cc12`, the Potency entry in assay [1], in assay [2], in assay [3], in assay [4], in assay [6] and in assay [7] was “inactive” in each case.
